Assay results published in PubChem BioAssay (EPA / NIEHS).
The source made the active and inactive calls. How the source made its calls: active means hit-call score of the fitted dose curve at least 0.9, where 1 is the maximum; inactive means score below 0.9.

Tests used:
[1] = CEETOX_H295R_TESTO: CeeTox H295R High-throughput Steroidogenesis Assay for Testosterone (TESTO) (AID 2283457); conditions: actives raise or lower the signal
Summary of the method: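 H295R adrenal cells, passage ≤10, exposed to chemicals for 48 h. Testosterone in medium measured by MTBE extraction and HPLC-MS/MS against a 7-point standard curve. Bidirectional fit versus DMSO; MTT viability checked in the same wells.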

[2] = read-out: Forkhead box O1 (FOXO1), FOXO1 (gene 2308); test: LTEA_HepaRG_FOXO1: Life Technologies and Expression Analysis (LTEA) Assay for Forkhead box O1 (FOXO1) using HepaRG (AID 2283456); conditions: mRNA level, 48 h; actives raise or lower the signal
Summary of the method: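 Readout is FOXO1 transcript level by multiplexed qRT-PCR against three housekeeping genes, curve-fitted in both directions relative to 0.5% DMSO vehicle. Human HepaRG cultures received chemicals for 48 h, up to 100 uM in half-log steps.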

[3] = read-out: growth arrest and DNA damage 45 (GADD45A), GADD45A (gene 1647); test: LTEA_HepaRG_GADD45A: Life Technologies and Expression Analysis (LTEA) Assay for growth arrest and DNA damage 45 (GADD45A) using HepaRG (AID 2283458); conditions: mRNA level, 48 h; actives raise or lower the signal
Summary of the method: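 Differentiated HepaRG cells were exposed in duplicate for 48 h in serum-free induction medium to 8-point half-log concentrations up to 100 uM in 0.5% DMSO. GADD45A mRNA was measured by TaqMan qRT-PCR, normalized to ACTB, GAPDH and POLR2A, with bidirectional fitting versus DMSO.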

[4] = read-out: Forkhead box O3 (FOXO3), FOXO3 (gene 2309); test: LTEA_HepaRG_FOXO3: Life Technologies and Expression Analysis (LTEA) Assay for Forkhead box O3 (FOXO3) using HepaRG (AID 2283459); conditions: mRNA level, 48 h; actives raise or lower the signal
Summary of the method: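 HepaRG, 48 h post-dose; 8 conc., half-log from 100 uM, 0.5% DMSO, duplicates; serum-free induction medium. Readout: FOXO3 mRNA, TaqMan qRT-PCR, housekeeping-normalized. Bidirectional curve fit vs DMSO baseline.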

[5] = read-out: ABC Transporter (ABCB1), ABCB1 (gene 5243); test: LTEA_HepaRG_ABCB1: Life Technologies and Expression Analysis (LTEA) Assay for ABC Transporter (ABCB1) using HepaRG (AID 2283460); conditions: mRNA level, 48 h; actives raise or lower the signal
Summary of the method: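 Expression of ABCB1 was quantified by qRT-PCR against three housekeeping genes after human HepaRG cultures received test chemicals for 48 hours. Concentrations spanned eight half-log steps topping at 100 uM in 0.5% DMSO; gain or loss of signal was fitted relative to vehicle.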

[6] = read-out: growth arrest and DNA damage 45 (GADD45B), GADD45B (gene 4616); test: LTEA_HepaRG_GADD45B: Life Technologies and Expression Analysis (LTEA) Assay for growth arrest and DNA damage 45 (GADD45B) using HepaRG (AID 2283461); conditions: mRNA level, 48 h; actives raise or lower the signal
Summary of the method: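 Differentiated human HepaRG cells in serum-free induction medium exposed 48 h in duplicate to eight concentrations, top 100 uM, half-log steps, 0.5% DMSO. GADD45B mRNA by TaqMan qRT-PCR, normalized to ACTB, GAPDH, POLR2A; bidirectional fit versus DMSO.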

[7] = read-out: ABC Transporter (ABCC3), ABCC3 (gene 8714); test: LTEA_HepaRG_ABCC3: Life Technologies and Expression Analysis (LTEA) Assay for ABC Transporter (ABCC3) using HepaRG (AID 2283462); conditions: mRNA level, 48 h; actives raise or lower the signal
Summary of the method: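 Differentiated human HepaRG cells exposed 48 h in serum-free induction medium, 0.5% DMSO vehicle, 8-point half-log series to 100 uM in duplicate. ABCC3 mRNA by qRT-PCR, normalised to ACTB, GAPDH, POLR2A; bidirectional fit vs DMSO.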

[8] = read-out: ABC Transporter (ABCB11), ABCB11 (gene 8647); test: LTEA_HepaRG_ABCB11: Life Technologies and Expression Analysis (LTEA) Assay for ABC Transporter (ABCB11) using HepaRG (AID 2283463); conditions: mRNA level, 48 h; actives raise or lower the signal
Summary of the method: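 ABCB11 transcript levels are read by Fluidigm TaqMan qRT-PCR after 48 h chemical treatment of human HepaRG cells. Concentrations span 100 uM downward in half-log steps with 0.5% DMSO; gain or loss is fitted against DMSO controls.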

[9] = read-out: ABC Transporter (ABCC2), ABCC2 (gene 1244); test: LTEA_HepaRG_ABCC2: Life Technologies and Expression Analysis (LTEA) Assay for ABC Transporter (ABCC2) using HepaRG (AID 2283464); conditions: mRNA level, 48 h; actives raise or lower the signal
Summary of the method: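 Differentiated HepaRG cells in serum-free induction medium exposed 48 h to eight half-log concentrations up to 100 uM, 0.5% DMSO, in duplicate. ABCC2 mRNA measured by qRT-PCR (TaqMan, Fluidigm), normalized to ACTB, GAPDH and POLR2A. Fitted in both directions against DMSO.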

[10] = read-out: Broad substrate specificity ATP-binding cassette transporter ABCG2 (Homo sapiens) (UniProt Q9UNQ0); test: LTEA_HepaRG_ABCG2: Life Technologies and Expression Analysis (LTEA) Assay for ABC Transporter (ABCG2) using HepaRG (AID 2283465); conditions: mRNA level, 48 h; actives raise or lower the signal
Summary of the method: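 Read-out is ABCG2 mRNA induction or loss quantified by qRT-PCR after 48 h chemical treatment of human HepaRG cells, normalized to three housekeeping genes. Concentrations reached 100 uM top in half-log steps; fitting was bidirectional against 0.5% DMSO.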

[11] = read-out: ATP-citrate lyase (ACLY), ACLY (gene 47); test: LTEA_HepaRG_ACLY: Life Technologies and Expression Analysis (LTEA) Assay for ATP-citrate lyase (ACLY) using HepaRG (AID 2283466); conditions: mRNA level, 48 h; actives raise or lower the signal
Summary of the method: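 HepaRG, 48 h exposure, 8-pt half-log dilutions (top 100 uM), 0.5% DMSO. Readout: ACLY mRNA, TaqMan qRT-PCR, housekeeping-normalized (ACTB/GAPDH/POLR2A). Bidirectional curve fit vs DMSO.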

[12] = read-out: Peroxisomal acyl-coenzyme A oxidase 1 (ACOX1) gene, ACOX1 (gene 51); test: LTEA_HepaRG_ACOX1: Life Technologies and Expression Analysis (LTEA) Assay for Peroxisomal acyl-coenzyme A oxidase 1 (ACOX1) gene using HepaRG (AID 2283467); conditions: mRNA level, 48 h; actives raise or lower the signal
Summary of the method: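 Measured by qRT-PCR against three housekeeping genes: ACOX1 transcript change in human HepaRG cells after 48 h dosing. Concentrations ran up to 100 uM in half-log steps. Curves were fitted bidirectionally relative to 0.5% DMSO.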

[13] = read-out: Alkaline Phosphatase, Placental (ALPP) gene, ALPP (gene 250); test: LTEA_HepaRG_ALPP: Life Technologies and Expression Analysis (LTEA) Assay for Alkaline Phosphatase, Placental (ALPP) gene using HepaRG (AID 2283468); conditions: mRNA level, 48 h; actives raise or lower the signal
Summary of the method: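 HepaRG cells plated 48 h, then exposed in duplicate for 48 h in serum-free induction medium to 8-point half-log series from 100 uM in 0.5% DMSO. ALPP mRNA by TaqMan qRT-PCR, normalized to ACTB/GAPDH/POLR2A; bidirectional fit versus DMSO.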

[14] = read-out: Bcl-2 (BAD) gene, BAD (gene 572); test: LTEA_HepaRG_BAD: Life Technologies and Expression Analysis (LTEA) Assay for Bcl-2 (BAD) gene using HepaRG (AID 2283469); conditions: mRNA level, 48 h; actives raise or lower the signal
Summary of the method: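 BAD transcript change, measured by qRT-PCR against three housekeeping genes and fitted in both directions relative to 0.5% DMSO, after 48 h chemical treatment of human HepaRG liver cells at concentrations up to 100 uM.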

[15] = read-out: Bcl-2 (BAX) gene, BAX (gene 581); test: LTEA_HepaRG_BAX: Life Technologies and Expression Analysis (LTEA) Assay for Bcl-2 (BAX) gene using HepaRG (AID 2283470); conditions: mRNA level, 48 h; actives raise or lower the signal
Summary of the method: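 Differentiated human HepaRG cells, plated 48 h then switched to serum-free induction medium, were exposed 48 h to 8 half-log concentrations up to 100 uM in 0.5% DMSO; BAX mRNA measured by qRT-PCR, normalized to ACTB, GAPDH, POLR2A.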

[16] = read-out: adenosine kinase (ADK) gene, ADK (gene 132); test: LTEA_HepaRG_ADK: Life Technologies and Expression Analysis (LTEA) Assay for adenosine kinase (ADK) gene using HepaRG (AID 2283471); conditions: mRNA level, 48 h; actives raise or lower the signal
Summary of the method: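 ADK expression quantified by qRT-PCR, normalised to three housekeeping genes, after 48 h exposure of HepaRG cells to eight concentrations (top 100 uM, half-log steps, duplicate, 0.5% DMSO). Up- or down-regulation fitted relative to vehicle.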

[17] = read-out: Alpha-fetoprotein (AFP) gene, AFP (gene 174); test: LTEA_HepaRG_AFP: Life Technologies and Expression Analysis (LTEA) Assay for Alpha-fetoprotein (AFP) gene using HepaRG (AID 2283472); conditions: mRNA level, 48 h; actives raise or lower the signal
Summary of the method: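 Human HepaRG cells plated 48 h, then switched to serum-free induction medium and exposed in duplicate for 48 h to 8-point half-log series from 100 uM in 0.5% DMSO. AFP mRNA by qRT-PCR, normalized to ACTB, GAPDH, POLR2A; bidirectional fit versus DMSO.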

BCL2L11 (gene 10018) = test: LTEA_HepaRG_BCL2L11: Life Technologies and Expression Analysis (LTEA) Assay for Bcl-2 (BCL2L11) gene using HepaRG (AID 2283473); conditions: mRNA level, 48 h; actives raise or lower the signal
Summary of the method: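 Differentiated human HepaRG cells were exposed 48 h in serum-free induction medium to eight half-log concentrations up to 100 uM in 0.5% DMSO, in duplicate. BCL2L11 mRNA was quantified by TaqMan qRT-PCR, normalized to ACTB, GAPDH and POLR2A; induction or repression fitted versus DMSO.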

[18] = read-out: Apolipoprotein A-V (APOA5) gene, APOA5 (gene 116519); test: LTEA_HepaRG_APOA5: Life Technologies and Expression Analysis (LTEA) Assay for Apolipoprotein A-V (APOA5) gene using HepaRG (AID 2283474); conditions: mRNA level, 48 h; actives raise or lower the signal
Summary of the method: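 Differentiated HepaRG cells in serum-free induction medium, exposed 48 h in duplicate to eight half-log concentrations topping at 100 uM (0.5% DMSO). APOA5 mRNA by Fluidigm TaqMan qRT-PCR, normalized to ACTB, GAPDH and POLR2A; bidirectional fit versus DMSO.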

[19] = read-out: Apoptosis regulator Bcl-2 (Homo sapiens) (UniProt P10415); test: LTEA_HepaRG_BCL2: Life Technologies and Expression Analysis (LTEA) Assay for Bcl-2 gene using HepaRG (AID 2283475); conditions: mRNA level, 48 h; actives raise or lower the signal
Summary of the method: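 Differentiated HepaRG cells in serum-free induction medium were exposed for 48 h to eight half-log concentrations up to 100 uM in 0.5% DMSO, in duplicate. BCL2 mRNA was quantified by TaqMan qRT-PCR normalised to ACTB, GAPDH and POLR2A, with bidirectional fitting versus DMSO.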

Measured: outcome

Chain of Apoptosis regulator Bcl-2 (Homo sapiens) (P10415 whole entry, looked up): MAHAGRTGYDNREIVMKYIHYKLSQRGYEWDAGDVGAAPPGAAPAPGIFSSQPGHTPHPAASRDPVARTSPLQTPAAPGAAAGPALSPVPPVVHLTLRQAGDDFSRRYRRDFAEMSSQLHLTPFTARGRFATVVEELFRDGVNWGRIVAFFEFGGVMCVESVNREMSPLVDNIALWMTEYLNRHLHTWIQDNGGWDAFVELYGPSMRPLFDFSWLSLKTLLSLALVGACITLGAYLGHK
Chain of Broad substrate specificity ATP-binding cassette transporter ABCG2 (Homo sapiens) (Q9UNQ0 whole entry, looked up): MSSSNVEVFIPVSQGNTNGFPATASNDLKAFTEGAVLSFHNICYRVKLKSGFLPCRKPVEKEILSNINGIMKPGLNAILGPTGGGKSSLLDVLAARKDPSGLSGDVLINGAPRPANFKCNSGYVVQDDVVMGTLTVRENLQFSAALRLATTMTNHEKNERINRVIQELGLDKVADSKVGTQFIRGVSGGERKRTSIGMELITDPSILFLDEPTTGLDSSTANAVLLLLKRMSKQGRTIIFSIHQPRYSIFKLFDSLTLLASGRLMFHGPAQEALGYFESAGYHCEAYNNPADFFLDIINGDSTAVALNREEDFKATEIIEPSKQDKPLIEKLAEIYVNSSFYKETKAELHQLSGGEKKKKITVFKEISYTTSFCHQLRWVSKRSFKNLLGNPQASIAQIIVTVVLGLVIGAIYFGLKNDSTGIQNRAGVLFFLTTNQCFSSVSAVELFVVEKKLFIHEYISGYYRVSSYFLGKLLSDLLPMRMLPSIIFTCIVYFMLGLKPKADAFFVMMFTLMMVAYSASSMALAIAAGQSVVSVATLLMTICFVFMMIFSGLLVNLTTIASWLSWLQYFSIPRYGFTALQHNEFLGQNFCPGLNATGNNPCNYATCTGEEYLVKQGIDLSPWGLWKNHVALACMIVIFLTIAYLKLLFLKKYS

C=CC(=O)OCCCCCCOC(=O)C=C
inactive: [1]

Nc1ccc(C(=O)O)cc1
not listed: [1]
inactive: all other assays above

C1CNCCN1
not listed: [1]
inactive: all other assays above

Cc1ccc([N+](=O)[O-])cc1N
not listed: [1]
inactive: all other assays above

CCOC(=O)C1=NN(c2ccc(Cl)cc2Cl)C(C)(C(=O)OCC)C1 (stereo not given)
inactive: [1]

COc1ccc(C(=O)c2ccccc2)c(O)c1
inactive: [1]
